Shown are actives, neighbours in structure and some others; about 3.6% of the full set was active somewhere.
VHR inh abs = DUSP3 (human) phosphatase inhibition | P51452 | recombinant VHR phosphatase, pNPP absorbance | inhibition, % at 13.3 µM | hit rate 0.52% among 290,000; in the data active = inhibition above about 50%
Target sequence (P51452 whole entry, looked up): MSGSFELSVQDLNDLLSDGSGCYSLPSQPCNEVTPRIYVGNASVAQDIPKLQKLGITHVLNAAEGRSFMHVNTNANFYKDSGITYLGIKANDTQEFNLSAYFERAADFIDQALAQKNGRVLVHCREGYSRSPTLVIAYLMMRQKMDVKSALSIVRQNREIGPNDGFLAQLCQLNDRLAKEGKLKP
Mtb hypoxia rep = Mtb hypoxia fluorescent reporter inhibition. M. tuberculosis hypoxia-regulated fluorescent reporter, fluorescence. fluorescence inhibition, % (concentration not given with the values). hit rate 0.1% among 300,000. AID 1159583; in the data active = fluorescence inhibition mostly above about 23%, no sharp cut-off; inactive = mostly below about 17%
Mtb bLac sens = beta-lactam sensitization of Mtb H37Rv; M. tuberculosis H37Rv growth with meropenem, percent inhibition; inhibition, % at 25 µM; hit rate 0.27% among 330,000; AID 434955; call rule not given here;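 note: growth measured after seven days incubation then overnight dye step; 0% = bacteria only wells and 100% = bacteria with antibiotic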
Mtb FBA inh = inhibits M. tuberculosis FBA enzyme; P9WQA3; purified M. tuberculosis FBA, fluorescence read-out; hit rate 2.3% among 360,000; inhibition, % at 1 µM;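 note: 0% = vehicle and 100% = reference inhibitor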
Target sequence (P9WQA3 whole entry, looked up): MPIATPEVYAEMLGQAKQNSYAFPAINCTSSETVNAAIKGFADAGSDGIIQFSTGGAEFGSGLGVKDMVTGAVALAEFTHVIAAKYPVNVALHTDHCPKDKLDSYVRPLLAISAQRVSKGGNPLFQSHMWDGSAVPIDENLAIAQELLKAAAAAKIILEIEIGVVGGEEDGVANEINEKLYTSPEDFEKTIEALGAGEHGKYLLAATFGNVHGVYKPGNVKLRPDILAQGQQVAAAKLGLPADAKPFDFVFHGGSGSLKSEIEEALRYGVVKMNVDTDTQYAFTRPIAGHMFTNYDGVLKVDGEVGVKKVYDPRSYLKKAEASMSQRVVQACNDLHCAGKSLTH
GDH-TPI counter-1 = GDH-TPI coupled enzyme inhibition counter-screen; GDH-TPI coupled enzyme counterscreen, NADH absorbance; inhibition, % at 4.8 µM; hit rate 1.2% among 360,000; AID 588335; in the data active = inhibition above about 30%;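 note: 0% = DMSO wells and 100% = wells lacking the enzyme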
Mtb FBA inh conf = confirmation of M. tuberculosis fructose-bisphosphate aldolase inhibitors. shares compounds with Mtb FBA inh. purified M. tuberculosis FBA, fluorescence read-out. inhibition, % at 1 µM. hit rate 78% among 5,600. AID 651616;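 note: 0% = vehicle wells and 100% = reference inhibitor wells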
GDH-TPI counter-2 = inhibits GDH-TPI coupling enzymes, flagging Mtb FBA hits; hit rate 81% among 5,600; shares compounds with Mtb FBA inh; inhibition, % at 1 µM; GDH-TPI coupled enzyme counterscreen, fluorescence; in the data active = inhibition above about 10%
Numbers without * were called inactive; nt = no result given; + = active, no number. Cut-off read from the data, not from the text of the source, unless noted: active = inhibition above about 27%; inactive = the rest.

SMILES	VHR inh abs	Mtb hypoxia rep	Mtb bLac sens	Mtb FBA inh	GDH-TPI counter-1	Mtb FBA inh conf	GDH-TPI counter-2
O=C(Nc1ccc(C(=O)O)cc1)/C(=C\c1ccco1)NC(=O)c1ccco1	-7	2	-4	-1	18	nt	nt
NS(=O)(=O)c1ccc(CCNC(=O)c2cc(-c3ccco3)nc3ccccc23)cc1	nt	1	6	77*	19	75*	73*
CC(=O)NCCNc1nc2cc(-c3ccc4c(ccn4C)c3)sc2c(=O)n1C	nt	nt	nt	33*	11	78*	83*
CCCOc1ccc(-c2nn(-c3ccccc3)cc2C=C2SC(N)=NC2=O)cc1	nt	-2	nt	nt	nt	nt	nt
O=C1c2ccccc2C(=O)N1c1nc2nccc(-c3ccccc3)n2n1	0	12	-7	32*	8	31*	35*
COc1cc(Cn2c3ccc(NC(=S)NCc4ccc(C)cc4)cc3c(=O)n2C)ccc1F	nt	nt	nt	38*	6	180*	138*
CCOC(=O)C1C2COc3ccc(Br)cc3C2N2C(=O)N(c3cccc(Cl)c3)C(=O)[C@@]12C (stereo not given in full)	nt	2	nt	nt	nt	nt	nt
COc1ccccc1Cn1c(/C=C/c2ccccc2)nc2ccccc21	7	14	10	65*	14	98*	77*
CCOCCCn1c(N)c(C(=O)Nc2sc3c(c2C(=O)OC)CCCC3)c2nc3ccccc3nc21	10	-5	6	46*	22	188*	153*
S=C(NCCc1ccccc1)NN=CC1CCCCC1	nt	-10	nt	nt	nt	nt	nt
CC(=Cc1ccccc1)CC1=C(C)C2(CC2)[C@@](C)(O)C(O)C1=CCO (stereo not given in full)	nt	0	nt	nt	nt	nt	nt
O=C(c1nc2nc(-c3ccccc3)cc(C(F)(F)F)n2n1)N1CCCCC1	-20	2	1	8	-6	nt	nt
COC(=O)c1c(-c2ccc(N(C)C)cc2)sc2ccc(OC)cc12	nt	1	8	89*	9	+	158*
COc1ccc(-c2coc3c(CN4CCOCC4)c(O)ccc3c2=O)cc1	7	-2	3	41*	8	63*	50*
CN1CCC(=O)N(C(COc2ccccc2)Cc2ccccc2)CC1 (stereo not given)	nt	3	nt	nt	nt	nt	nt
COc1ccc(C2Nc3ccccc3C(=O)N2NC(=O)c2ccccc2)cc1OC (stereo not given)	3	6	-1	7	2	nt	nt
Cc1cccn2c(=O)c3cc(C(=O)NCCc4ccccc4)sc3nc12	7	8	2	35*	6	0	2
CC(C)OCCOc1ccc2oc(-c3ccco3)cc(=O)c2c1	11	14	35	77*	22	-3	-4
Cc1cccc(S(=O)(=O)c2c(N)n(/N=C/c3ccccc3)c3nc4ccccc4nc23)c1	4	nt	0	-2	7	nt	nt
CCOC1OC(C(=O)NCc2nc3ccccc3[nH]2)=CC(c2ccccc2)C1CCCO (stereo not given)	nt	-1	nt	nt	nt	nt	nt
CCOC(=O)c1sc(C)c2c1NC1(CCCCC1)NC2=O	37	1	nt	32*	3	110*	104*
CCN(CC)CCN1C(=O)c2ccccc2NC1c1cccc(F)c1 (stereo not given)	28	-13	1	51*	8	27*	21*
C=CCN1CCN(C(=O)c2ccc(-c3ccccc3)cc2)CC1	8	7	-3	1	16	nt	nt
COc1ccc(/C=N/NC(=O)c2cccc(Br)c2)cc1CN1CCOCC1	25	nt	4	-4	12	nt	nt
CCOc1cccc(-c2cnc3cccnn23)c1	nt	nt	nt	73*	16	-3	-6
SMILES	VHR inh abs	Mtb hypoxia rep	Mtb bLac sens	Mtb FBA inh	GDH-TPI counter-1	Mtb FBA inh conf	GDH-TPI counter-2
COc1ccc(-c2cc(C3CC3)nc(N)c2C#N)cc1	10	1	-8	24	15	nt	nt
O=C(O)Cc1sc(NN=Cc2ccncc2)nc1-c1ccccc1	nt	8	nt	nt	nt	nt	nt
Nc1cc(=O)[nH]c(SCC(=O)Nc2nc3ccc([N+](=O)[O-])cc3s2)n1	49	3	-1	nt	nt	nt	nt
NC1=NC(c2cn[nH]c2-c2cccc(F)c2)n2c(nc3ccccc32)N1 (stereo not given)	-8	12	4	2	1	nt	nt
CC(C)c1ccc(C=NNC(=O)c2nnn(-c3nonc3N)c2CN2CCOCC2)cc1	nt	-7	nt	nt	nt	nt	nt
CCc1ccccc1N(C(=O)c1snc(C(N)=O)c1N)C(C(=O)NCC1CCCO1)c1ccc(OC)c(OC)c1 (stereo not given)	30	0	nt	62*	24	+	+
CN(C)c1ccc(-c2ccnc3c2CC(C)(C(=O)NCCc2ccccc2)O3)cc1 (stereo not given)	nt	nt	nt	47*	15	109*	73*
CNCC1Oc2ccc(NC(=O)C3CCCCC3)cc2CC(=O)N(C(C)CO)CC1C (stereo not given)	nt	7	nt	nt	nt	nt	nt
COc1cccc(C(O)c2ncc(-c3cccc4ccccc34)[nH]2)c1 (stereo not given)	nt	nt	nt	48*	-12	56*	47*
Cc1cccn2c(=O)c3cc(C#N)c(=N)n(CCCN4CCOCC4)c3nc12	nt	nt	-17	62*	2	+	+
CNc1cncc(-c2ccc(OC)cc2OC)n1	nt	nt	nt	52*	23	4	2
COc1ccc(C2=NN(C(=O)CCC(=O)O)C(c3cccs3)C2)cc1 (stereo not given)	-10	nt	0	7	5	nt	nt
O=C(CCCCCn1c(=S)[nH]c2ccc(N3CCOCC3)cc2c1=O)NCc1ccc2c(c1)OCO2	28	5	-2	44*	-1	+	+
COc1ccc(C(=O)NC2CCc3ccccc32)cc1OC1CCN(C(C)=O)CC1 (stereo not given)	14	5	8	-1	2	nt	nt
